Assay outcomes deposited in PubChem BioAssay by National Center for Advancing Translational Sciences (NCATS).
Only some compounds are listed: those with a hit (about 1.8% of all), similar ones and a draw of the others.
PTHR1 agonist: qHTS for PTHR1 Agonists: Primary Screen | Parathyroid hormone/parathyroid hormone-related peptide receptor (Homo sapiens), Q03431 | HEK293 GP2 PTHR1 cells, GloSensor cAMP luminescence, 1 h | Potency, µM (top dose mostly 115 µM), for inactives: at the highest dose activation, most hits filed as activators | actives 0.075% (n = 410,000); further: potency means the concentration at half of the fitted maximal effect; nearly all actives have a fitted effect of over 55% in size
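HEK-293-derived GP2 cells expressing PTHR1 and a GloSensor cAMP reporter, 3,000/well, plated overnight, given luciferin plus IBMX (each 0.5 mM as added) for 1 h at 37 °C, then compound for 1 h at 37 °C. Luminescence was read after 15 min at room temperature.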
GLP-1R inv ag: qHTS of GLP-1 Receptor Inverse Agonists (Inhibition Mode). Glucagon-like peptide 1 receptor (Homo sapiens), P43220. HEK293 GLP-1R CRE-luciferase, luminescence, 24 h; GLP-1R form is constitutively active. Potency, µM (titrated, usually from 38.3 µM), for inactives: at the top dose activity change, negative = inhibition, usual class: inhibitors. actives 1.6% (n = 410,000); further: potency means the concentration at half of the fitted maximal effect; on the % scale 0 is the no-effect control and ±100 the full control effect; nearly all actives have a fitted effect of over 55% in size
Target sequence (P43220 whole entry, looked up): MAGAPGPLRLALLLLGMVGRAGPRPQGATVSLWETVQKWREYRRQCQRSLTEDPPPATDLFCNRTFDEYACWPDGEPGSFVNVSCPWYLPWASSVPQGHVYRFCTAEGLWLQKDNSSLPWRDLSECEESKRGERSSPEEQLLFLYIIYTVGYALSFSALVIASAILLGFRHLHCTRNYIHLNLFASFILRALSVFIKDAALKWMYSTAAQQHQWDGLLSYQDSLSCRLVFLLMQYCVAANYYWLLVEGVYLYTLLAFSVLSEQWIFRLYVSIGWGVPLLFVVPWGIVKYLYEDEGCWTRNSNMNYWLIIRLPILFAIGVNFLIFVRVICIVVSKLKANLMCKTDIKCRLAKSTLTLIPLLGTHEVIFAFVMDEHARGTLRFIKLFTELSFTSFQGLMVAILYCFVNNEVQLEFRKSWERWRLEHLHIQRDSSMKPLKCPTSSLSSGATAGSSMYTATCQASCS
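Assay principle: reduced luminescence from a cAMP-responsive reporter in HEK293 cells co-expressing a constitutively active GLP-1R. Conditions: 24 hr compound incubation, 37 deg C, 5% CO2.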
GLP1R ag: qHTS of GLP-1 Receptor Agonists | Glucagon-like peptide 1 receptor (Homo sapiens), P43220 | HEK293 GLP-1R CRE-luciferase, luminescence, 4-6 h; cells express a hypersensitive GLP-1R form | Potency, µM (titrated, usually from 45.6 µM), for inactives: at the top dose activation, usual class: activators | actives 0.007% (n = 380,000) | AID 624172, 2012; further: potency means the concentration at half of the fitted maximal effect; % of control where 0% means no effect
TSHR antagonist: Antagonists of the Thyroid Stimulating Hormone Receptor: HTS campaign. actives 0.2% (n = 330,000). TSHR-expressing cells, TSH-stimulated cAMP HTRF, 2 h; stronger effect = lower value. activity change, negative = inhibition, % at 11.5 µM;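 active means activity change below a set negative limit, meaning inhibition stronger than a set level, cut at about -70% in these data; inconclusive means activity change between two set negative limits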; further: on the % scale 0 is the no-effect control and ±100 the full control effect
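Competitive HTRF cAMP read-out (cryptate anti-cAMP antibody, cAMP-d2; 30 min, room temperature) in freshly harvested TSHR cells. Compounds added before TSH at EC80 (4nM final), followed by 2 hours' incubation at 37 deg C.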
HEK293 tox: qHTS of GLP-1 Receptor Inverse Agonists: Cytotox Screen; HEK293 cAMP-luciferase reporter cells, luminescence, 24 h; Potency, µM (doses to about 38.3 µM), inactives show at the top dose activity change, negative = inhibition, hits mostly inhibitors; actives 0.13% (n = 410,000);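 further: loss of luciferase light is scored as toxicity; potency means the concentration at half of the fitted maximal effect; on the % scale 0 is the no-effect control and ±100 the full control effect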
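To flag toxic compounds, the library was rerun on cells for 24 hr at 37 deg C and 5% CO2. Viability-linked luminescence was captured 12 min after adding luciferase detection reagent.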
* = called active by the depositor; i = inactive; ? = inconclusive; / = not tested or not shown; [ ] = dose if it differs, or a comment. Unless noted, the call rests on the fitted dose curve; in most records, active means well fitted curve in the direction sought with a large enough effect; inconclusive means small, poorly fitted or top-dose-only effect, or another doubt; inactive means no such curve, though single readings can be large; an effect the other way counts as inactive or inconclusive.

SMILES	PTHR1 agonist	GLP-1R inv ag	GLP1R ag	TSHR antagonist	HEK293 tox
CC(Oc1cccc(Br)c1)C(=O)NNC(=O)c1ccccn1 (centres undefined)	-7.7%	11.2µM*	0.9%	4.7	?
Cc1csc(NC(=O)c2c(-c3c(Cl)cccc3Cl)noc2C)n1	i	11.2µM*	0.6%	-11.0	5.7%
O=C(NCCc1ccccc1)C1CCN(Cc2cc3ccccc3n2Cc2ccccc2)CC1	i	?	/	/	-16.7%
COc1ccc(-c2nn(-c3ccccc3)cc2/C=N/Nc2ccc3ccccc3n2)cc1OC	-19.2%	?	16.9%	-9.8	12.6µM*
CC(C)Oc1ccc(C(CCN)C2CCCCC2)cc1 (centres undefined)	-9.4%	10µM*	-1.0%	-3.3	?
CC(C)(C)c1ccc(CSC2=Nc3ccccc3C3=NC(CC(=O)NCc4cccs4)C(=O)N23)cc1 (centres undefined)	i	10µM*	/	/	13.3%
Cc1ccc(-c2nc3cccc(C)n3c2Nc2ccc3c(c2)OCO3)o1	-10.9%	?	/	/	-8.6%
Cc1ccc(-n2c(=O)c3c4c(sc3n(CC(=O)Nc3ccccc3C)c2=O)CCCCC4)cc1C	2.4%	14.1%	-0.9%	/	1.3%
Clc1ccc(OCCN2CCOCC2)cc1Cl	-0.9%	-2.9%	-0.3%	4.1	0.2%
CCCCSc1nc2sc3c(c2c(=O)n1-c1ccc(C)cc1)CCN(C)C3	i	?	8.1%	-74.0*	-10.5%
COc1cc(C(=O)NCC(c2cccs2)N2CCOCC2)cc(Br)c1OCc1ccccc1 (centres undefined)	i	6.31µM*	7.4%	/	-20.4%
CCC(C)C1OC2(C=CC1C)CC1CC(C/C=C(\C)C(OC3CC(OC)C(OC4CC(OC)C(NC(C)=O)C(C)O4)C(C)O3)C(C)/C=C/C=C3\COC4C(O)C(C)=CC(C(=O)O1)C34O)O2 (centres undefined) (tested in a mixture with another compound)	/	/	1.5%	/	/
CCCOC(=O)c1ccc(N)cc1	/	/	2.1%	/	/
O=C(OC1CCCCC1)c1ccc(NC(=O)C2CCCCC2)cc1	-14.7%	2.51µM*	6.7%	-26.3	-16.3%
CCC1CCCCN1C(=O)Cn1c(=O)cc(C(F)(F)F)c2c(C)nn(C)c21 (centres undefined)	-7.5%	10µM*	/	/	0.4%
Oc1ccc(-c2n[nH]c(C(F)(F)F)c2-c2ccccc2)c(O)c1	-79.7%	?	1.9%	-32.9	-9.2%
CCCOc1ccc(CCc2n[nH]c(=S)n2Cc2ccccc2)cc1	-12.2%[57.5 µM]	8.91µM*	0.7%	-7.6	-2.0%
Cc1ccc(C(=O)C2=C(O)C(=O)N(c3ncccn3)C2c2ccccc2F)o1 (centres undefined)	-11.0%	12.0%	-4.1%	-110.5*	-29.0%
CC1CC2(C)Oc3ccccc3CC2C(C)C1CNCCCN(C)C (centres undefined)	-4.5%	0.891µM*	-7.9%	-2.8	?
Cc1ccc(S(=O)(=O)Nc2cccc(C(=O)NCC3(N4CCCCC4)CCCCC3)c2)cc1F	i	11.2µM*	14.3%	8.2	-26.5%
CC(C)Oc1ccc(C(=O)NC2CCCCC2)cc1	-21.5%	-2.4%	-4.6%	-10.4	5.3%
O=C(OCC(=O)N(CCc1ccccc1)Cc1ccccc1)c1ccccc1NCCO	-6.0%	10µM*	6.1%	-13.3	-12.6%
Cc1ccc(CNC(=O)c2cccn2-c2nnc(N3CCCCC3)s2)cc1	i	-1.8%	/	/	-16.2%
COc1ccc(/C=C2\SC(=S)N(CCCC(=O)N3CCN(C)CC3)C2=O)cc1	19.0%	?	2.8%	6.8	?
O=C1c2cccc(OCc3ccc(F)cc3)c2CCN1Cc1ccc(F)cc1	-58.7%	?	-9.0%	-44.2	-3.7%
SMILES	PTHR1 agonist	GLP-1R inv ag	GLP1R ag	TSHR antagonist	HEK293 tox
CCc1cccc(C)c1NC(=O)CN1CCN(Cc2ccccc2Cl)S1(=O)=O	-26.0%	-14.5%	/	/	-8.8%
O=C(/C=C\Nc1ccc2c(c1)OCO2)c1ccc(Cl)s1	-43.8%	32.8%	13.8%	4.5	0.1%
CCc1ccc(OCC(=O)NCCN(C)C)c(Br)c1	i	10µM*	11.2%	4.8	8.7%
Oc1ccccc1N1CCN(c2ncnc3scc(-c4ccccc4)c23)CC1	-12.1%	11.2µM*	14.1%	-4.2	-26.2%
Cc1ccccc1C(=O)Nc1cc(-c2cc(C(C)(C)C)oc2C)nn1C	-43.0%	10µM*	22.9%	-0.9	-8.8%
O=[N+]([O-])c1cc(C(F)(F)F)ccc1NCCc1c[nH]c2ccccc12	-0.9%	?	-5.5%	-9.4	10µM*
O=C(CCCN1C(=O)/C(=C/c2cccc(Br)c2)SC1=S)N1CCOCC1	-6.8%	1.4%	7.7%	5.4	1.5%
O=CC(O)C(O)C(O)C(O)CO (centres undefined)	/	/	-5.2%	/	/
COc1ccc2c(CNCc3ccco3)c(C(=O)O)n(Cc3cccc(F)c3)c2c1	i	5.5%	/	/	0.8%
COC(=O)c1ccc(NC(=S)NC(=O)C2CCC2)cc1	-55.2%	-14.9%	-0.8%	-13.0	?
Cc1ccccc1OCCSc1nc2ccc(NC(=O)c3cccs3)cc2s1	i	12.6µM*	/	/	7.3%
COc1ccc(S(=O)(=O)N2CC3CCCN3c3ccc(C(F)(F)F)cc32)cc1 (centres undefined)	-71.3%	-14.7%	-6.1%	-4.9	-1.6%
CCc1cccc(NC(=O)C2CCCN(S(=O)(=O)c3cccs3)C2)c1 (centres undefined)	-15.0%	10µM*	18.2%	17.0	-12.0%
COc1ccccc1N1C(=O)CSC1=NC(=O)c1ccccc1	i	8.3%	-5.6%	-6.2	1.2%
CCCOc1ccc(C(=O)Nc2c(C(=O)c3ccc(C)cc3)oc3ccccc23)cc1	i	2.3%	-6.0%	/	0.4%
COc1ccc([C@@H]2[C@@H]3C(=O)N(C(C)(C)C)C(=O)[C@@H]3[C@]3(Cc4ccc(Cl)cc4)C(=O)N(c4ccc(Br)cc4)C(=O)N23)cc1	-8.4%	10µM*	-0.1%	16.4	-5.1%
CN(C)c1cccc(NC(=O)c2ccco2)c1	i	49.6%	5.7%	-1.5	2.4%
